From PubChem BioAssay (NCATS)
Results filed as inconclusive are left out. A call without a number means that no potency is given here. Calls of active or inactive are those of the source. The call rests on the fitted dose curve; in most records, active means well fitted inhibition curve with a large enough effect; inconclusive means small, poorly fitted or top-dose-only effect; inactive means flat fitted curve, though single readings scatter.

biological target: Glutathione peroxidase 1 (Homo sapiens) (UniProt P07203); experiment: Primary qHTS Assay for Inhibitors of Recombinant Selenoprotein Glutathione Peroxidase 1 (GPX1) (AID 1845191); settings: recombinant GPX1, GR-coupled NADPH fluorescence, 15 min; series mostly up to 48.8 µM; further: nearly all actives have a fitted effect of over 65% in size
Source text: Assay Provider: Elias S.J. Arner MD PhD.
Department of Medical Biochemistry and Biophysics
Karolinska Institutet, Solna, Stockholm, Sweden
Selenoprotein glutathione peroxidases (GPX), like the ubiquitously expressed GPX1 and the ferroptosis modulator GPX4, enact their antioxidant activities by reducing hydroperoxides using glutathione. […] GPX1 and GPX4 inhibitors have thus shown promise as anti-cancer agents. Existing inhibitors are often promiscuous, or modulate GPX activity only indirectly, so novel direct inhibitors identified through screening against GPX1 and GPX4 could be valuable. Here, we developed optimized glutathione reductase (GR)-coupled GPX assays for the biochemical high-throughput screen (HTS) of almost 12,000 compounds with known mechanisms of action. Initial hits were triaged using a GR counter-screen, assessed for isoform specificity using a separate GPX2 assay, and were assessed for general selenocysteine-targeting activity using a thioredoxin reductase (TXNRD1) assay. With this suite of assays, we identified novel GPX1/GPX2- and GPX4-specific inhibitors and can here present a validated pipeline for future discovery research for selenoprotein-targeting agents.
SEQUENCE No. (e.g., 1, 2, 3, etc.); […] (e.g., Cells, Incubation, Reagent, etc.); VALUE; DESCRIPTION.
1; Reagent 1; 3 uL; GPx1 enzyme or no enzyme control in 1536-well, black, solid Greiner assay plate.
2; Compound; 25 nL; Kalypsis pin tool (Wako USA) equipped with a 1536-well pin head.
3; Incubation; 30 min; room temperature.
4; Reagent 2; 1 uL; 10 nM GPX1, 1 mM GSH, 0.5 mM CHP, 0.5 mM NADPH, 100 nM GR, 0.01% BSA substrate
5; Detection; Fluorescence; ViewLux microplate reader, excitation 340 nm and emission 450 nm.
6; Incubation; 15 min; room temperature.
7; Detection; Fluorescence; ViewLux microplate reader, excitation 340 nm and emission 450 nm.
NOTES (numbers refer to Sequence numbers above)
1. 3 uL of 16.66 nM GPX1 and 0.016% BSA in assay buffer (50 mM Tris-HCl, 2 mM EDTA (pH 7.5), 150 mM NaCl) was added to columns 3-48 of 1536-well assay plates using a BioRAPTR Flying Reagent Dispenser (Let's Go Robotics (LGR), Carlsbad, CA). A no-enzyme control (0.01% BSA in TES assay buffer) was added to columns 1-2.
2. 25 nL of test compounds and DMSO controls were added to each well with a pin tool (Kalypsys).
3. The assay plates were incubated for 30 minutes at room temperature.
4. 1 uL of master mix (500 nM glutathione reductase (GR), 5 mM reduced glutathione (GSH), 2.5 mM NADPH in assay buffer) was added. 1 uL of cumene hydroperoxide (CHP) ([2.5 mM] in 50% EtOH) was then added within 5 minutes to initiate the reaction. Final concentrations were: 10 nM GPX1, 1 mM GSH, 0.5 mM CHP, 0.5 mM NADPH, 100 nM GR, 0.01% BSA.
5. Initial fluorescence readout (t=0) at 340/450 nm was measured using a ViewLux multimodal detector (PerkinElmer, Waltham, MA).
7. Endpoint fluorescence readout (t=15) at 340/450 nm was measured 15 min after room temperature incubation.

Chain of Glutathione peroxidase 1 (Homo sapiens) (P07203 whole entry, looked up): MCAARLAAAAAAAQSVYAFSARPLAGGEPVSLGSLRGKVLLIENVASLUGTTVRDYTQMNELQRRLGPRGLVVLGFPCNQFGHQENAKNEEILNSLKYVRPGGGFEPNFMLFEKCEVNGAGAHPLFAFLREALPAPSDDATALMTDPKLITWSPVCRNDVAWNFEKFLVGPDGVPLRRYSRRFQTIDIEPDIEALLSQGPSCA

Row | SMILES | Potency
1 | NS(=O)(=O)c1cc(C(=O)O)cc(N2CCCC2)c1Oc1ccccc1 | inactive
2 | CCCc1ncc(C[n+]2ccccc2C)c(N)n1 | inactive
3 | C#C[C@]1(O)CC[C@H]2[C@@H]3CCC4=CC(=O)CC[C@@H]4[C@H]3CC[C@@]21CC | inactive
4 | O=C(O)CCNC(=O)c1ccccc1 | inactive
5 | C#C[C@]1(OC(C)=O)CC[C@H]2[C@@H]3CCC4=C/C(=N/O)CC[C@@H]4[C@H]3CC[C@@]21CC | inactive
6 | CCOc1ccccc1OCCN[C@H](C)Cc1ccc(OC)c(S(N)(=O)=O)c1 | inactive
7 | CNCCCCOc1ccccc1Cc1ccccc1 | inactive
8 | Cc1cc(C)cc(OCC2CNC(=O)O2)c1 (stereo not given) | inactive
9 | CCN(CC)CCOc1ccccc1C(=O)CCc1ccccc1 | inactive
10 | O=C(O)P(=O)(O)O | inactive
11 | C[C@H]1O[C@@H](O[C@H]2CC[C@@]3(C)[C@H](CC[C@@H]4[C@@H]3C[C@@H](O)[C@]3(C)[C@@H](C5=CC(=O)OC5)CC[C@]43O)C2)C[C@H](O)[C@@H]1O[C@H]1C[C@H](O)[C@H](O[C@H]2C[C@H](O)[C@H](O[C@@H]3O[C@H](CO)[C@@H](O)[C@H](O)[C@H]3O)[C@@H](C)O2)[C@@H](C)O1 | inactive
12 | O=C(NC1CCN(CCc2c[nH]c3ccccc23)CC1)c1ccccc1 | inactive
13 | COc1ccc(C(=O)c2ccccc2O)c(O)c1 | inactive
14 | COc1cc(C(=O)NCc2ccc(OCCN(C)C)cc2)cc(OC)c1OC | inactive
15 | c1ccc(-c2nc[nH]c2-c2ccccc2)cc1 | inactive
16 | O=C1C(CCS(=O)c2ccccc2)C(=O)N(c2ccccc2)N1c1ccccc1 (stereo not given) | inactive
17 | CN(C)CCC[C@@]1(c2ccc(F)cc2)OCc2cc(C#N)ccc21 | inactive
18 | C=C[C@H]1CN2CC[C@H]1C[C@H]2[C@H](O)c1ccnc2ccc(OC)cc12 | inactive
19 | CCCCC(CC)COC(=O)/C=C/c1ccc(OC)cc1 (stereo not given) | inactive
20 | C=C[C@H]1CN2CC[C@H]1C[C@@H]2[C@@H](O)c1ccnc2ccc(OC)cc12 | inactive

Row | SMILES | Potency
21 | C[N+]1(CC2COC(c3ccccc3)(C3CCCCC3)O2)CCCCC1 (stereo not given) | inactive
22 | C[N+]1(C)CCC(=C(c2ccccc2)c2ccccc2)CC1 | inactive
23 | CCc1nn(CCCN2CCN(c3cccc(Cl)c3)CC2)c(=O)n1CCOc1ccccc1 | inactive
24 | NS(=O)(=O)c1cc2c(cc1Cl)NC(CC1CCCC1)NS2(=O)=O (stereo not given) | inactive
25 | O=C(O)CCC(=O)Nc1ccc(S(=O)(=O)Nc2nccs2)cc1 | inactive
26 | CCN(CC)CCOC(=O)C1(c2ccccc2)CCCC1 | inactive
27 | OC1C(O)C(O)C(O)C(O)C1O (stereo not given) | inactive
28 | CCCN(CCc1cccs1)[C@H]1CCc2c(O)cccc2C1 | inactive
29 | O=C1C(=O)c2ccccc2C(O)=C1C1CCC(c2ccc(Cl)cc2)CC1 (stereo not given) | inactive
30 | COc1cc([C@H]2Oc3cc([C@H]4Oc5cc(O)cc(O)c5C(=O)[C@@H]4O)ccc3O[C@@H]2CO)ccc1O | inactive
31 | O[C@@H](c1cc(C(F)(F)F)nc2c(C(F)(F)F)cccc12)[C@H]1CCCCN1 | inactive
32 | COc1cc(N)c(Cl)cc1C(=O)NC1CCN(Cc2ccccc2)CC1 | inactive
33 | CC[C@H](c1ccc(O)cc1)[C@@H](CC)c1ccc(O)cc1 | inactive
34 | CO[C@H]1C=CO[C@@]2(C)Oc3c(C)c(O)c4c(O)c(c(/C=N/N5CCN(C)CC5)c(O)c4c3C2=O)NC(=O)/C(C)=C\C=C[C@H](C)[C@H](O)[C@@H](C)[C@@H](O)[C@@H](C)[C@H](OC(C)=O)[C@@H]1C | inactive
35 | C=C[C@@]1(C)CC(=O)[C@]2(O)[C@@]3(C)[C@@H](O)CCC(C)(C)[C@@H]3[C@H](O)[C@H](OC(C)=O)[C@@]2(C)O1 | inactive
36 | CCN1CCCC(OC(=O)C(c2ccccc2)c2ccccc2)C1 (stereo not given) | inactive
37 | CCCCCCCCCCCCCCCCO | inactive
38 | CCOc1cc(OCC)c(C(=O)CCC(=O)O)cc1OCC | inactive
39 | COC(=O)C(c1ccccc1Cl)N1CCc2sccc2C1 (stereo not given) | inactive
40 | CCc1ccc(C(=O)C(C)CN2CCCCC2)cc1 (stereo not given) | inactive
